From PMC11006913 come the findings set out here.

Common to all, as to experiment: PBM; 200 nM protein, PBS
Details in all cases: dsDNA, one strand shown

The target in experiment [1] is HOXA4 (Homo sapiens, UniProt Q00056 201-287, W262R).
The target of experiment [2] is HOXA4 (Homo sapiens, UniProt Q00056 201-287, R217L).
Experiment [3] concerns the target HOXA4 (Homo sapiens, UniProt Q00056 201-287).
Experiment [4] addresses HOXA4 (Homo sapiens, UniProt Q00056 201-287, W262F).
Experiment [5] concerns the target HOXC9 (Homo sapiens, UniProt P31274 178-260, K195R).
The target of experiment [6] is HOXC10 (Homo sapiens, UniProt Q9NYD6 254-340).
HOXC10 (Homo sapiens, UniProt Q9NYD6 254-340), sequence (Q9NYD6 254-340): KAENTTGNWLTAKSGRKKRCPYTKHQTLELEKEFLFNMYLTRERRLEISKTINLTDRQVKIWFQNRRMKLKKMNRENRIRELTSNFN
In experiment [7] the target is HOXC9 (Homo sapiens, UniProt P31274 178-260).
HOXC9 (Homo sapiens, UniProt P31274 178-260), sequence (P31274 178-260): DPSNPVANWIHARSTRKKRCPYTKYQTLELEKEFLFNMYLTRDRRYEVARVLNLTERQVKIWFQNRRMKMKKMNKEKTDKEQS
For experiment [8], the target named is HOXC9 (Homo sapiens, UniProt P31274 178-260, R193K).
HOXC9 (Homo sapiens, UniProt P31274 178-260, R193K), sequence (P31274 178-260 R193K): as the sequence (P31274 178-260) above, with R16K counted along it
Experiment [9] concerns the target HOXC10 (Homo sapiens, UniProt Q9NYD6 254-340, K271E).
The target in experiment [10] is HOXC9 (Homo sapiens, UniProt P31274 178-260, R222W).
HOXC9 (Homo sapiens, UniProt P31274 178-260, R222W), sequence (P31274 178-260 R222W): as the sequence (P31274 178-260) above, with R45W counted along it
Experiment [11] addresses PRRX1 (Homo sapiens, UniProt P54821 80-166, F113S).
Experiment [12] addresses MSX2 (Homo sapiens, UniProt P35548 130-214, R199I).
For experiment [13], the target named is MSX2 (Homo sapiens, UniProt P35548 130-214).
MSX2 (Homo sapiens, UniProt P35548 130-214), sequence (P35548 130-214): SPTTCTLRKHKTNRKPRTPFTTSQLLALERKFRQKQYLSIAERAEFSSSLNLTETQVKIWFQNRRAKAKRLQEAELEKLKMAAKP
The target in experiment [14] is MSX2 (Homo sapiens, UniProt P35548 130-214, F161Y).
MSX2 (Homo sapiens, UniProt P35548 130-214, F161Y), sequence (P35548 130-214 F161Y): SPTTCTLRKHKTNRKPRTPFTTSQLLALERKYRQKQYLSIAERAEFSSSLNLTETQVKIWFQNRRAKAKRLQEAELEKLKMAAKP
The target in experiment [15] is PRRX1 (Homo sapiens, UniProt P54821 80-166).
PRRX1 (Homo sapiens, UniProt P54821 80-166), sequence (P54821 80-166): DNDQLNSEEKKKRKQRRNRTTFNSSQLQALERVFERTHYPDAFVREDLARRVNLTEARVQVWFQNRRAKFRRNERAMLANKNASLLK

HOXA4 (Homo sapiens, UniProt Q00056 201-287, W262F), sequence (Q00056 201-287 W262F): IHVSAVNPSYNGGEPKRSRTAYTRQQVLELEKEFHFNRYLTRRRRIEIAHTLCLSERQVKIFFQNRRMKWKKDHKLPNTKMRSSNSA
HOXA4 (Homo sapiens, UniProt Q00056 201-287), sequence (Q00056 201-287): as the sequence (Q00056 201-287 W262F) above, with F62W counted along it
HOXA4 (Homo sapiens, UniProt Q00056 201-287, R217L), sequence (Q00056 201-287 R217L): as the sequence (Q00056 201-287 W262F) above, with R17L, F62W counted along it
HOXA4 (Homo sapiens, UniProt Q00056 201-287, W262R), sequence (Q00056 201-287 W262R): as the sequence (Q00056 201-287 W262F) above, with F62R counted along it
HOXC9 (Homo sapiens, UniProt P31274 178-260, K195R), sequence (P31274 178-260 K195R): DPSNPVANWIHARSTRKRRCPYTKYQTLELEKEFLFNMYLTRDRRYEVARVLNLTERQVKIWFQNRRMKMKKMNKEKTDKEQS
PRRX1 (Homo sapiens, UniProt P54821 80-166, F113S), sequence (P54821 80-166 F113S): as the sequence (P54821 80-166) above, with F34S counted along it
HOXC10 (Homo sapiens, UniProt Q9NYD6 254-340, K271E), sequence (Q9NYD6 254-340 K271E): as the sequence (Q9NYD6 254-340) above, with K18E counted along it
MSX2 (Homo sapiens, UniProt P35548 130-214, R199I), sequence (P35548 130-214 R199I): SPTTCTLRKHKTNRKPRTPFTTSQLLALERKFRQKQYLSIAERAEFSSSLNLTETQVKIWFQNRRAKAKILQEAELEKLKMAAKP

Regarding AACATTAG, the binding signal in experiment [1] was 10.2 upbm affinity estimate (log intensity, higher = more binding, comparable within an allelic series); in [2] it was 10.8 upbm affinity estimate (log intensity, higher = more binding, comparable within an allelic series); in experiment [3], 12.4 upbm affinity estimate (log intensity, higher = more binding, comparable within an allelic series); in experiment [4], 10.7 upbm affinity estimate (log intensity, higher = more binding, comparable within an allelic series).

Regarding GAAGGGGA, the binding signal in [1] was 9.88 upbm affinity estimate (log intensity, higher = more binding, comparable within an allelic series); in experiment [2], 9.89 upbm affinity estimate (log intensity, higher = more binding, comparable within an allelic series); in experiment [3] it was 9.82 upbm affinity estimate (log intensity, higher = more binding, comparable within an allelic series); in experiment [4], 10 upbm affinity estimate (log intensity, higher = more binding, comparable within an allelic series).

On to ACGTTAAT, for which the binding signal is 10.6 upbm affinity estimate (log intensity, higher = more binding, comparable within an allelic series) in [1]; 11.6 upbm affinity estimate (log intensity, higher = more binding, comparable within an allelic series) in experiment [2]; 12.9 upbm affinity estimate (log intensity, higher = more binding, comparable within an allelic series) in experiment [3]; 11 upbm affinity estimate (log intensity, higher = more binding, comparable within an allelic series) in experiment [4].

With CCCATGGC, the binding signal was 9.82 upbm affinity estimate (log intensity, higher = more binding, comparable within an allelic series) in [1]; 9.81 upbm affinity estimate (log intensity, higher = more binding, comparable within an allelic series) in experiment [2]; 9.77 upbm affinity estimate (log intensity, higher = more binding, comparable within an allelic series) in experiment [3]; 9.85 upbm affinity estimate (log intensity, higher = more binding, comparable within an allelic series) in experiment [4].

Regarding ATAAATCG, the binding signal in experiment [1] was 10.2 upbm affinity estimate (log intensity, higher = more binding, comparable within an allelic series); in experiment [3], 11.5 upbm affinity estimate (log intensity, higher = more binding, comparable within an allelic series).

Consider TGATGACA, for which the binding signal in experiment [1] is 10.2 upbm affinity estimate (log intensity, higher = more binding, comparable within an allelic series); in [3] it was 11.8 upbm affinity estimate (log intensity, higher = more binding, comparable within an allelic series).

CTCCCACC: the binding signal in experiment [1] is 9.83 upbm affinity estimate (log intensity, higher = more binding, comparable within an allelic series); in [2] it was 9.72 upbm affinity estimate (log intensity, higher = more binding, comparable within an allelic series); in experiment [3] it was 9.74 upbm affinity estimate (log intensity, higher = more binding, comparable within an allelic series); in experiment [4], 9.88 upbm affinity estimate (log intensity, higher = more binding, comparable within an allelic series).

Take ATATTGAG: the binding signal in experiment [1] is 10.3 upbm affinity estimate (log intensity, higher = more binding, comparable within an allelic series); in experiment [3], 10.9 upbm affinity estimate (log intensity, higher = more binding, comparable within an allelic series).

Turning to CCTTCCCG, the binding signal was 9.88 upbm affinity estimate (log intensity, higher = more binding, comparable within an allelic series) in [1]; 9.86 upbm affinity estimate (log intensity, higher = more binding, comparable within an allelic series) in experiment [2]; 9.79 upbm affinity estimate (log intensity, higher = more binding, comparable within an allelic series) in experiment [3]; 9.89 upbm affinity estimate (log intensity, higher = more binding, comparable within an allelic series) in [4].

For the sequence GAAAACGA, the binding signal in [1] was 10.1 upbm affinity estimate (log intensity, higher = more binding, comparable within an allelic series); in experiment [3], 10.9 upbm affinity estimate (log intensity, higher = more binding, comparable within an allelic series).

For CCTCCAGC, the binding signal is 9.79 upbm affinity estimate (log intensity, higher = more binding, comparable within an allelic series) in experiment [1]; 9.82 upbm affinity estimate (log intensity, higher = more binding, comparable within an allelic series) in experiment [2]; 9.83 upbm affinity estimate (log intensity, higher = more binding, comparable within an allelic series) in [3]; 9.76 upbm affinity estimate (log intensity, higher = more binding, comparable within an allelic series) in experiment [4].

Turning to TAAAATTA, the binding signal in experiment [1] is 10.3 upbm affinity estimate (log intensity, higher = more binding, comparable within an allelic series); in experiment [3], 12.2 upbm affinity estimate (log intensity, higher = more binding, comparable within an allelic series).

For CCTCCGTC, the binding signal in [1] is 9.85 upbm affinity estimate (log intensity, higher = more binding, comparable within an allelic series); in experiment [2], 9.8 upbm affinity estimate (log intensity, higher = more binding, comparable within an allelic series); in experiment [3], 9.63 upbm affinity estimate (log intensity, higher = more binding, comparable within an allelic series); in experiment [4], 9.84 upbm affinity estimate (log intensity, higher = more binding, comparable within an allelic series).

As for AATCGATG, the binding signal in [1] was 10.4 upbm affinity estimate (log intensity, higher = more binding, comparable within an allelic series); in [3], 11.7 upbm affinity estimate (log intensity, higher = more binding, comparable within an allelic series).

With AGTCTTTA, the binding signal in experiment [1] is 10.2 upbm affinity estimate (log intensity, higher = more binding, comparable within an allelic series); in [3], 11.2 upbm affinity estimate (log intensity, higher = more binding, comparable within an allelic series); in experiment [4] it was 10.4 upbm affinity estimate (log intensity, higher = more binding, comparable within an allelic series).

For CTCGCGAG, the binding signal was 9.76 upbm affinity estimate (log intensity, higher = more binding, comparable within an allelic series) in experiment [5]; 10 upbm affinity estimate (log intensity, higher = more binding, comparable within an allelic series) in experiment [6]; 9.82 upbm affinity estimate (log intensity, higher = more binding, comparable within an allelic series) in experiment [7]; 9.78 upbm affinity estimate (log intensity, higher = more binding, comparable within an allelic series) in [8]; 10.1 upbm affinity estimate (log intensity, higher = more binding, comparable within an allelic series) in [9]; 9.89 upbm affinity estimate (log intensity, higher = more binding, comparable within an allelic series) in experiment [10].

Consider CACGATCA, for which the binding signal in [1] is 10.2 upbm affinity estimate (log intensity, higher = more binding, comparable within an allelic series); in experiment [3] it was 11 upbm affinity estimate (log intensity, higher = more binding, comparable within an allelic series); in [4], 10.3 upbm affinity estimate (log intensity, higher = more binding, comparable within an allelic series).

With GGCGCGCC, the binding signal in experiment [5] was 9.93 upbm affinity estimate (log intensity, higher = more binding, comparable within an allelic series); in experiment [11] it was 9.33 upbm affinity estimate (log intensity, higher = more binding, comparable within an allelic series); in experiment [7], 10.1 upbm affinity estimate (log intensity, higher = more binding, comparable within an allelic series); in experiment [12], 9.71 upbm affinity estimate (log intensity, higher = more binding, comparable within an allelic series); in experiment [8], 9.89 upbm affinity estimate (log intensity, higher = more binding, comparable within an allelic series); in experiment [13], 10.1 upbm affinity estimate (log intensity, higher = more binding, comparable within an allelic series). The binding signal in experiment [10] is 9.82 upbm affinity estimate (log intensity, higher = more binding, comparable within an allelic series); in experiment [14], 10 upbm affinity estimate (log intensity, higher = more binding, comparable within an allelic series); in experiment [15], 9.73 upbm affinity estimate (log intensity, higher = more binding, comparable within an allelic series).

For the sequence CGCTTAAC, the binding signal in experiment [1] was 10.2 upbm affinity estimate (log intensity, higher = more binding, comparable within an allelic series); in experiment [3], 11.2 upbm affinity estimate (log intensity, higher = more binding, comparable within an allelic series); in experiment [4] it was 10.3 upbm affinity estimate (log intensity, higher = more binding, comparable within an allelic series).
